Laboratory results from PubChem BioAssay (NCI).
The panel holds about 83,000 compounds, 20% with a hit somewhere; the sample as a whole holds those more often.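 In brief: 96-well plates, 48 h treatment, single concentration, percent growth endpoint.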 The source made the active and inactive calls. The calls were made as follows: active = growth percent below 10; inactive = the rest.

What was measured:
Experiment in all cases: NCI-60 one-dose screen, 48 h (100 = growth as untreated, 0 = no growth, -100 = all killed)
Details in all cases: 10 µM unless noted
DU-145 prostate = tested on: DU-145 prostate
K-562 leukemia = tested on: K-562 leukemia
MALME-3M melanoma = tested on: MALME-3M melanoma
MDA-MB-231 breast = tested on: MDA-MB-231 breast
RXF 393 renal = tested on: RXF 393 renal
SF-268 CNS = tested on: SF-268 CNS
SF-295 CNS = tested on: SF-295 CNS
SF-539 CNS = tested on: SF-539 CNS
UACC-257 melanoma = tested on: UACC-257 melanoma
M14 melanoma = tested on: M14 melanoma
HCT-15 colon = tested on: HCT-15 colon
HT29 colon = tested on: HT29 colon
SNB-75 CNS = tested on: SNB-75 CNS
SNB-19 CNS = tested on: SNB-19 CNS
U251 CNS = tested on: U251 CNS
PC-3 prostate = tested on: PC-3 prostate
SK-MEL-5 melanoma = tested on: SK-MEL-5 melanoma
UACC-62 melanoma = tested on: UACC-62 melanoma
LOX IMVI melanoma = tested on: LOX IMVI melanoma
SK-MEL-28 melanoma = tested on: SK-MEL-28 melanoma

Measured: growth

CC1(C)CC[C@]23CC[C@]4(C)[C@H](CC[C@@H]5[C@@]6(C)C/C(=C/c7ccncc7)C(=O)C(C)(C)[C@@H]6CC[C@]54C)[C@H]2[C@H]1OC3=O
active: SF-539 CNS 6.84% [100 µM] | SNB-75 CNS -49.9% [100 µM]
inactive: DU-145 prostate 80.5% [100 µM] | K-562 leukemia 50.7% [100 µM] | MALME-3M melanoma 67.6% [100 µM] | MDA-MB-231 breast 37.5% [100 µM] | RXF 393 renal 43.6% [100 µM] | SF-268 CNS 42.7% [100 µM] | SF-295 CNS 25.1% [100 µM] | UACC-257 melanoma 84.5% [100 µM] | M14 melanoma 79.3% [100 µM] | HCT-15 colon 76.5% [100 µM] | HT29 colon 71.5% [100 µM] | SNB-19 CNS 17.3% [100 µM] | U251 CNS 39.2% [100 µM] | PC-3 prostate 50.5% [100 µM] | SK-MEL-5 melanoma 36.3% [100 µM] | UACC-62 melanoma 56.4% [100 µM] | LOX IMVI melanoma 76.7% [100 µM] | SK-MEL-28 melanoma 87.7% [100 µM]

CCN(CC)c1ccc(/C=C/C=C2\NC(=O)NC2=O)cc1
inactive: DU-145 prostate 40.8% | K-562 leukemia 13.9% | MALME-3M melanoma 51.8% | MDA-MB-231 breast 64.1% | SF-268 CNS 54.8% | SF-295 CNS 24.1% | SF-539 CNS 10.4% | UACC-257 melanoma 43% | M14 melanoma 17.7% | HCT-15 colon 29.5% | SNB-75 CNS 33.8% | SNB-19 CNS 34.6% | U251 CNS 29.1% | PC-3 prostate 18.9% | UACC-62 melanoma 33% | LOX IMVI melanoma 33.2% | SK-MEL-28 melanoma 57.5%
active: RXF 393 renal 2.31% | HT29 colon -30.1% | SK-MEL-5 melanoma 8.64%

Cc1ccc(-c2cc(-c3ccc(C)cc3)nc(NCCNc3ccnc4cc(Cl)ccc34)n2)cc1
inactive: SNB-19 CNS 16.8%
active: DU-145 prostate -26.4% | K-562 leukemia -14.4% | MALME-3M melanoma -81.4% | MDA-MB-231 breast -89.1% | RXF 393 renal -70.4% | SF-268 CNS -21.9% | SF-295 CNS -76.3% | SF-539 CNS -80.6% | UACC-257 melanoma -60.9% | M14 melanoma -88.8% | HCT-15 colon -84.9% | HT29 colon -36% | SNB-75 CNS -30.2% | U251 CNS -84.4% | PC-3 prostate -22.8% | SK-MEL-5 melanoma -93.1% | UACC-62 melanoma -79.9% | LOX IMVI melanoma -92.3% | SK-MEL-28 melanoma -83.6%

COc1ccc(C(=O)CCC(=O)O)cc1
inactive: DU-145 prostate 99.7% | K-562 leukemia 49.1% | MALME-3M melanoma 87% | MDA-MB-231 breast 80.4% | RXF 393 renal 109% | SF-268 CNS 95.6% | SF-295 CNS 95% | SF-539 CNS 98.7% | UACC-257 melanoma 80.2% | M14 melanoma 95.3% | HCT-15 colon 77.6% | HT29 colon 49.8% | SNB-75 CNS 99.9% | SNB-19 CNS 104% | U251 CNS 83.1% | PC-3 prostate 92.5% | SK-MEL-5 melanoma 99.8% | UACC-62 melanoma 99.7% | LOX IMVI melanoma 90.2% | SK-MEL-28 melanoma 112%

C/C=C/C1OC23CCCCC2C(C#N)(C(=N)O3)C1(C#N)C#N (stereo not given)
inactive: DU-145 prostate 95.1% | K-562 leukemia 94.7% | MALME-3M melanoma 99% | MDA-MB-231 breast 110% | RXF 393 renal 116% | SF-268 CNS 97.6% | SF-295 CNS 110% | SF-539 CNS 98.2% | UACC-257 melanoma 93.3% | M14 melanoma 92.8% | HCT-15 colon 85% | HT29 colon 109% | SNB-75 CNS 85.9% | SNB-19 CNS 101% | U251 CNS 102% | PC-3 prostate 98.1% | SK-MEL-5 melanoma 99.1% | UACC-62 melanoma 87% | LOX IMVI melanoma 81.9% | SK-MEL-28 melanoma 109%

CC(C)c1ccc(/C=N/N=C(N)N)cc1
inactive: DU-145 prostate 98.9% | K-562 leukemia 19.9% | MALME-3M melanoma 88.4% | MDA-MB-231 breast 89.3% | RXF 393 renal 89.4% | SF-268 CNS 88.5% | SF-295 CNS 67% | SF-539 CNS 91.8% | UACC-257 melanoma 77% | M14 melanoma 84.9% | HCT-15 colon 89.6% | HT29 colon 70.6% | SNB-75 CNS 76.9% | SNB-19 CNS 97.1% | U251 CNS 89.7% | PC-3 prostate 48.4% | SK-MEL-5 melanoma 91.7% | UACC-62 melanoma 95.8% | LOX IMVI melanoma 83.6% | SK-MEL-28 melanoma 85.9%

O=C(COc1cccc(/C=C2\Oc3ccccc3C2=O)c1)c1ccc([N+](=O)[O-])cc1
inactive: DU-145 prostate 111% | K-562 leukemia 70.7% | MALME-3M melanoma 108% | MDA-MB-231 breast 72.6% | RXF 393 renal 97.6% | SF-268 CNS 96.2% | SF-295 CNS 197% | SF-539 CNS 97.4% | UACC-257 melanoma 97.6% | M14 melanoma 100% | HCT-15 colon 94.2% | HT29 colon 108% | SNB-75 CNS 81.7% | SNB-19 CNS 91.3% | U251 CNS 93.6% | PC-3 prostate 86.6% | SK-MEL-5 melanoma 99% | UACC-62 melanoma 72.2% | LOX IMVI melanoma 88.6% | SK-MEL-28 melanoma 135%
